Potency and affinity values are given separately.
Biological target: Protein disulfide-isomerase (Homo sapiens) (UniProt P07237)
Assay: PDI inhibitors, insulin aggregation turbidity, dose response, biochemical, absorbance, cherry-picked samples (AID 602350);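 also: 0% = neutral controls and -100% = rutin hydrate positive control wells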
Conditions: recombinant PDI insulin aggregation, absorbance 650 nm, 90 min; series mostly up to 19.5 µM; activity change, negative = inhibition: at the top concentration;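 active = absorbance falls by 30% or more versus neutral controls, with a potency fitted within twice the top valid dose; inconclusive = no clear call, values can overlap the other calls; inactive = change opposite to expected direction, plus the rest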

Sequence of Protein disulfide-isomerase (Homo sapiens) (P07237 whole entry, looked up): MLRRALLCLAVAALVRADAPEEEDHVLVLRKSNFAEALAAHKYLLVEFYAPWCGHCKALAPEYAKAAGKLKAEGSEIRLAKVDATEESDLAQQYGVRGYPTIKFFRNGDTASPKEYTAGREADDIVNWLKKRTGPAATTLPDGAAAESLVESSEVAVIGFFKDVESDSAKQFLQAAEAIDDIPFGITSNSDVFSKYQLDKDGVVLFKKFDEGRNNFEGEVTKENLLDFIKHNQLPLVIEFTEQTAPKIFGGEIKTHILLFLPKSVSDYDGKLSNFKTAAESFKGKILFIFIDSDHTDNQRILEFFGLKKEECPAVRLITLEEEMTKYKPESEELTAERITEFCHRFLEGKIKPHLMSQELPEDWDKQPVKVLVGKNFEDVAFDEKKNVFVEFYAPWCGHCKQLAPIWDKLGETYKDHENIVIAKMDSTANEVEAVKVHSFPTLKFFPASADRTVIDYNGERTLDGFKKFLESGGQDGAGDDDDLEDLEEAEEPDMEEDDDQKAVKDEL

Activity change, negative = inhibition, inactive:
CN(C)CCCN(C(=O)c1ccc(S(=O)(=O)N2CCCc3ccccc32)cc1)c1nc2ccc(F)cc2s1 -10.6%
COc1ccc(/C=C2\Sc3ccc(C(=O)NCCCN4CCCC4)cc3N(C)C2=O)cc1OC 3.6%
COc1cc(C(=O)N2CCN(C/C=C/c3ccccc3)CC2)cc(OC)c1OC 21.3%
CC(=O)C1=C(O)C(=O)N(CCc2c[nH]c3ccccc23)C1c1cccc(O)c1 (centres undefined) -15.4%
O=C(NC(=S)Nc1cccc(NC(=O)c2ccccc2)c1)c1cccc([N+](=O)[O-])c1 0.228%
CC(=O)N1CCC(C(=O)NCCOc2cccc(C)c2)CC1 9.17%
C[C@H](CO)N1C[C@H](C)[C@@H](CN(C)Cc2ccccc2)Oc2ccc(NC(=O)Nc3ccccc3)cc2CC1=O -16.7%
NC(=O)c1nsc(C(=O)N(CC(=O)NCc2ccc(F)cc2)Cc2ccco2)c1N 0.167%
Cn1nnnc1SCC(=O)Nc1cc(C(F)(F)F)ccc1N1CCOCC1 -1.51%
Cc1[nH][nH]c(=O)c1C(c1c(C)[nH][nH]c1=O)c1cn(Cc2ccccc2Cl)c2ccccc12 7.21%
C[C@]12CC[C@H]3C(=CCc4cc(O)ccc43)[C@@H]1CCC2=O -15.9%
CCN(CC)C(=O)CSc1nnc([C@H](Cc2c[nH]c3ccccc23)NC(=O)OC(C)(C)C)o1 -12.5%
OCCC1CN(Cc2cccn2-c2ccccn2)CCN1C1CCCCC1 (centres undefined) 7.6%
C=CCn1c(SCC(=O)Nc2ccc(N(C)C)cc2)nnc1-c1cccc(C)c1 0.83%
O=C(c1ccc(OCCN2CCCCC2)cc1)c1c(-c2ccc(O)cc2)sc2cc(O)ccc12 -12.5%
Cc1ccc(S(=O)(=O)N2CCC(C(=O)Nc3ccc(S(=O)(=O)N4CCCC4)cc3)CC2)cc1 4.28%
NC(Cc1ccc(C(F)(F)F)cc1)c1csc(Nc2ccc(C(=O)NCCCO)cn2)n1 (centres undefined) -1.16%
CC(=O)c1cc(-c2ccccc2)n(CC(=O)Nc2cccc(C)c2)c1C 16.4%
COc1ccc(N(CC(=O)NCCSC2CCCCC2)S(=O)(=O)c2ccccc2)c(OC)c1 -16.7%
CCOC(=O)c1c(CN(C)C)n(-c2ccc(C)cc2)c2cc(Br)c(O)cc12 -19%
O=C(NCc1cccs1)C1CC(c2ccc(F)cc2)=NO1 (centres undefined) -2.19%
COc1ccc(S(=O)(=O)NCC(c2ccc(F)cc2)N2CCOCC2)cc1Br (centres undefined) -1.36%
O=C(Nc1cccc(S(=O)(=O)Nc2ccc(SC(F)F)cc2)c1)C1CCC1 -18.6%
CC(=O)c1ccc(NC(=O)c2cc(Cl)nc3ccccc23)cc1 1.56%
CCOC(=O)c1ccc(NC(=O)C2(c3ccc(Cl)cc3)CCCC2)cc1 -0.339%
O=C1CC(C(=O)N2CCc3ccccc32)CN1c1ccc(F)cc1 (centres undefined) 5.33%
Cc1noc(C)c1C(=O)OCC(=O)NCCc1ccc(Cl)cc1 19.9%
CCOC(=O)c1c(CN2CCN(C)CC2)n(-c2ccccc2)c2cc(Br)c(O)cc12 -11.8%
CC(C)C[C@@H](CN1CCC[C@@H]1CN1C(=O)C(=O)NC[C@@H]1Cc1ccccc1)N1C[C@H](Cc2ccc(O)cc2)N(CCc2ccccc2)C(=O)C1=O -18.8%
CC(OC(=O)c1cccc(S(=O)(=O)N(C)C)c1)C(=O)NCC(=O)Nc1ccc(F)c(F)c1F (centres undefined) 5.12%
CC1(C)CC[C@]2(C(=O)O)CC[C@]3(C)C(=CC[C@@H]4[C@@]5(C)CC[C@H](O[C@@H]6O[C@H](C(=O)O)[C@@H](O)[C@H](O[C@@H]7OC[C@H](O)[C@H](O)[C@H]7O)[C@H]6O)C(C)(C)[C@@H]5CC[C@]43C)[C@@H]2C1 6.7%
O=C(CCN1C(=O)C2C3C=CC(C4CC34)C2C1=O)Oc1ccccc1 (centres undefined) 5.35%
O=C(/C=C/c1c(F)cccc1Cl)c1ccc(O)cc1 -15.5%
CC(=O)Oc1ccc(C2OC(=O)c3ccccc3N2C(C)=O)cc1 (centres undefined) 29% [at 6.8 µM]
C[C@@H]1CN([C@H](C)CO)C(=O)c2cc(NC(=O)Cc3cn(C)c4ccccc34)ccc2O[C@@H]1CN(C)S(=O)(=O)c1ccc(F)cc1 -15.5%
O=C(c1cc([N+](=O)[O-])ccc1N1CCOCC1)N1CCN(c2ccc([N+](=O)[O-])cc2)CC1 8.47%
CCOc1ncccc1C(=O)OCC(=O)Nc1ccc(C(C)C)cc1 1.68%
O=C(Cc1ccccc1)Nc1cccc(C(=O)N/N=C/c2ccco2)c1 3.54%
O=c1[nH]c(C2CCN(S(=O)(=O)c3ccc(C(F)(F)F)cc3)CC2)nc2c1nnn2Cc1ccc(F)cc1 14.8%

From PubChem BioAssay AID602350 (Broad Institute, 2012)
